About 7,900 targets were measured; listed, in parts, are those with a hit and a random draw of the rest. About 0.6% of all pairs of compound and target were hits.
What was measured:
Test in all cases: log2 fold change, soluble protein after heating vs DMSO (PISA); higher = thermal stabilisation; K562 cells, 10 uM, 30 min; active = over 0.2 and 3.5 SD of the protein, either way, in both replicates (recomputed)
bafetinib = compound: Cc1ccc(NC(=O)c2ccc(CN3CC[C@H](N(C)C)C3)c(C(F)(F)F)c2)cc1Nc1nccc(-c2cncnc2)n1 [bafetinib]
In short: (§1)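 Soluble protein was quantified by TMTpro 16plex LC-MS/MS after channel sums were equalised. It was obtained as the supernatant after 21,000xg for 90 min from pooled aliquots of K562 cells (2×10^6 cells/mL, 10 μM compound, 30 min) heated for 3 min across 48°C-58°C and extracted in PBS with 0.5% NP-40 at 4°C. Thermal stability values are relative to control samples and come from duplicates. They are given as log2 fold changes.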

[1] = compound: Cc1cccc(CC(=O)N2CCc3c2ccc(-c2cn(C)c4ncnc(N)c24)c3F)n1
In short: as §1

nilotinib = compound: Cc1cn(-c2cc(NC(=O)c3ccc(C)c(Nc4nccc(-c5cccnc5)n4)c3)cc(C(F)(F)F)c2)cn1 [nilotinib]
In short: as §1

[2] = compound: Cc1nc(Nc2n[nH]c3c2CN(C(=O)N[C@H](CN(C)C)c2ccccc2)C3(C)C)c2sccc2n1
In short: as §1

dasatinib = compound: Cc1nc(Nc2ncc(C(=O)Nc3c(C)cccc3Cl)s2)cc(N2CCN(CCO)CC2)n1 [dasatinib]
In short: as §1

[3] = compound: Cc1ncc(-c2ccnc(Nc3ccc(S(C)(=O)=O)cc3)n2)n1C(C)C
In short: as §1

[4] = compound: Cn1cc(-c2ccc3c(c2)CCN3C(=O)Cc2cccc(C(F)(F)F)c2)c2c(N)ncnc21
In short: as §1

[5] = compound: Cn1cc(-c2ccc3nnc(C(F)(F)c4ccc5ncccc5c4)n3n2)cn1
In short: as §1

tipifarnib = compound: Cn1cncc1[C@@](N)(c1ccc(Cl)cc1)c1ccc2c(c1)c(-c1cccc(Cl)c1)cc(=O)n2C [tipifarnib]
In short: as §1

mubritinib = compound: FC(F)(F)c1ccc(/C=C/c2nc(COc3ccc(CCCCn4ccnn4)cc3)co2)cc1 [mubritinib]
In short: as §1

[6] = compound: NC(=O)Nc1cc(-c2cccc(F)c2)sc1C(=O)N[C@H]1CCCNC1
In short: as §1

[7] = compound: NC(=O)c1cnc(N[C@@H]2CCCC[C@@H]2N)nc1Nc1cccc(-n2nccn2)c1
In short: as §1

[8] = compound: NC1(c2ccc(-c3nc4ccn5c(=O)[nH]nc5c4cc3-c3ccccc3)cc2)CCC1
In short: as §1

[9] = compound: NCC(=O)Nc1ccc(-n2nc(C(F)(F)F)cc2-c2ccc3c(ccc4ccccc43)c2)cc1
In short: as §1

entinostat = compound: Nc1ccccc1NC(=O)c1ccc(CNC(=O)OCc2cccnc2)cc1 [entinostat]
In short: as §1

vorinostat = compound: O=C(CCCCCCC(=O)Nc1ccccc1)NO [vorinostat]
In short: as §1

citarinostat = compound: O=C(CCCCCCNC(=O)c1cnc(N(c2ccccc2)c2ccccc2Cl)nc1)NO [citarinostat]
In short: as §1

silmitasertib = compound: O=C(O)c1ccc2c(c1)nc(Nc1cccc(Cl)c1)c1ccncc12 [silmitasertib]
In short: as §1

[10] = compound: O=C1NC(=O)C(c2cnc3ccccn23)=C1c1cn2c3c(cc(F)cc13)CN(C(=O)N1CCCCC1)CC2
In short: as §1

[11] = compound: c1cc(OCCN2CCCCC2)cc(-c2n[nH]c3ccc(-c4nnc[nH]4)cc23)c1
In short: as §1

Measured: log2 fold change

EEF1D isoform 2 (UniProt P29692)
Chain of UniProt P29692 (P29692 whole entry, looked up): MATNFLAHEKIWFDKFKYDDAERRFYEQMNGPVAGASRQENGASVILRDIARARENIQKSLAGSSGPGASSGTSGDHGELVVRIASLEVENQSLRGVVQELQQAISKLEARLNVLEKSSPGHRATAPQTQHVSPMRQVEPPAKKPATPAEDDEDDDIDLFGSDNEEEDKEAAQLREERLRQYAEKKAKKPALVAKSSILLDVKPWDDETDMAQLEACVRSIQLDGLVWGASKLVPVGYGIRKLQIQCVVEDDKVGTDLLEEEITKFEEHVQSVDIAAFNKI
inactive: bafetinib 0.025 | [1] -0.011 | nilotinib -0.066 | [2] -0.01 | dasatinib -0.051 | [3] 0 | [4] -0.007 | [5] -0.044 | tipifarnib -0.103 | mubritinib 0.081 | [6] -0.02 | [7] -0.06 | [8] -0.034 | [9] -0.105 | entinostat 0.018 | vorinostat -0.02 | citarinostat 0.017 | silmitasertib 0.108 | [10] -0.001 | [11] -0.067

FAM50A (UniProt Q14320)
Chain of UniProt Q14320 (Q14320 whole entry, looked up): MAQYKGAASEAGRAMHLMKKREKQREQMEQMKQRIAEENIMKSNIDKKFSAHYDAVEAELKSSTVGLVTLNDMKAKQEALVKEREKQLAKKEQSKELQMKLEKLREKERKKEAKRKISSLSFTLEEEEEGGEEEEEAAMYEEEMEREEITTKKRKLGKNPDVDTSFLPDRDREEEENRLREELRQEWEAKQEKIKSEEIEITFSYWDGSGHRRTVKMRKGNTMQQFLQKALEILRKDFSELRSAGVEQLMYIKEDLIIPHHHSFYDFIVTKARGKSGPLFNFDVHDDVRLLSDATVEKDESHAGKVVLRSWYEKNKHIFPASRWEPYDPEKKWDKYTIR
inactive: bafetinib -0.035 | [1] -0.045 | nilotinib -0.016 | [2] -0.096 | dasatinib -0.134 | [3] 0.029 | [4] -0.021 | [5] 0.044 | tipifarnib -0.031 | mubritinib 0.083 | [6] 0.003 | [7] -0.008 | [8] -0.087 | [9] -0.082 | entinostat 0.045 | vorinostat 0.011 | citarinostat 0.095 | silmitasertib 0.071 | [10] -0.001 | [11] -0.019

CUX1 isoform 2 (UniProt Q13948)
Chain of UniProt Q13948 (Q13948 whole entry, looked up): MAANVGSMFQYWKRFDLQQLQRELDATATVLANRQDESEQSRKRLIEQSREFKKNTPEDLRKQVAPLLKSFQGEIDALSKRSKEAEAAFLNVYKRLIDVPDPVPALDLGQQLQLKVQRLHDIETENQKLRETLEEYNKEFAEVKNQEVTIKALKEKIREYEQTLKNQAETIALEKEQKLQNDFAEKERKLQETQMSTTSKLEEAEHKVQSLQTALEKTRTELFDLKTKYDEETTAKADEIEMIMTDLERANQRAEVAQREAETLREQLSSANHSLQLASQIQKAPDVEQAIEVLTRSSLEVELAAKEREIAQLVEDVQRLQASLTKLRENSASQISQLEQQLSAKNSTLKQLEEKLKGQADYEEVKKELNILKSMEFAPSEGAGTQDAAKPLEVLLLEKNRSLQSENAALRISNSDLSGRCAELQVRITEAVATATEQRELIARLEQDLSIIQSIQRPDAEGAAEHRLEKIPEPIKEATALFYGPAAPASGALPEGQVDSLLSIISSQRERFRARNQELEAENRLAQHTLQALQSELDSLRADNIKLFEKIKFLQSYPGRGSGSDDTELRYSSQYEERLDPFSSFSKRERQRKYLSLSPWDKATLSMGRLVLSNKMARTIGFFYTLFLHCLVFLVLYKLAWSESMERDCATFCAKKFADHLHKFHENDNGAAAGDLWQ
inactive: bafetinib 0.051 | [1] 0.042 | nilotinib -0.001 | [2] -0.029 | dasatinib -0.084 | [3] 0.078 | [4] 0.072 | [5] 0.063 | tipifarnib 0.062 | mubritinib 0.007 | [6] -0.027 | [7] -0.031 | [8] -0.033 | [9] -0.026 | vorinostat 0.076 | citarinostat 0.137 | silmitasertib -0.016 | [10] -0.047 | [11] -0.03
active: entinostat 0.343

DNAJC1 (UniProt Q96KC8)
Chain of UniProt Q96KC8 (Q96KC8 whole entry, looked up): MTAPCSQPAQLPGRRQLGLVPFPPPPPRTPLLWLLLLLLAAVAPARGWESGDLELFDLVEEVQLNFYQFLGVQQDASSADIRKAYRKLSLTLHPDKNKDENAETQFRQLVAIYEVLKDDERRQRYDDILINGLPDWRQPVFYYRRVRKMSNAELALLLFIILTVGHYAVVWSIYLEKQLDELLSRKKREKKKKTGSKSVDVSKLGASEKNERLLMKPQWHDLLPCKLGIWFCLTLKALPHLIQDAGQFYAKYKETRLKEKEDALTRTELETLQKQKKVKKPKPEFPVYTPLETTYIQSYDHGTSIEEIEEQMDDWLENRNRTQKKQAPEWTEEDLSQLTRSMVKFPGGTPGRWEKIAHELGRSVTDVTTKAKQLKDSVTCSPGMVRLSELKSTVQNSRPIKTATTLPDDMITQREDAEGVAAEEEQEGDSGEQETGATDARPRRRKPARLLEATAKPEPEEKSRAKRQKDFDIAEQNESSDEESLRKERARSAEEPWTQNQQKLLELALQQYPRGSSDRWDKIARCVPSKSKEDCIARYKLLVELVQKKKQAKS
inactive: bafetinib -0.185 | [1] -0.026 | nilotinib -0.035 | [2] 0.016 | dasatinib -0.064 | [3] 0.002 | [4] 0.028 | [5] 0.047 | tipifarnib 0.039 | mubritinib 0.041 | [6] 0.013 | [7] -0.055 | [8] -0.082 | [9] -0.08 | entinostat 0.042 | vorinostat 0.106 | citarinostat 0.017 | silmitasertib 0.01 | [10] -0.016 | [11] -0.083

ECH1 (UniProt Q13011)
Chain of UniProt Q13011 (Q13011 whole entry, looked up): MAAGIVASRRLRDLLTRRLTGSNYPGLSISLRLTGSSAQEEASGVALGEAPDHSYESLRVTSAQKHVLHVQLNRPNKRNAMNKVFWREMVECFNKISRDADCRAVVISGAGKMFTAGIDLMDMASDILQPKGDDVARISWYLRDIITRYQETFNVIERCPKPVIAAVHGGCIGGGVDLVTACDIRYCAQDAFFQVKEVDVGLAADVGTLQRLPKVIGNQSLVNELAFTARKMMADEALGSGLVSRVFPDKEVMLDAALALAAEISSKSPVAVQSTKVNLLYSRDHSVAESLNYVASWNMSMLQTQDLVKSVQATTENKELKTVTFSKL
inactive: bafetinib 0.318 | [1] -0.003 | nilotinib -0.024 | [2] 0.013 | dasatinib 0.249 | [3] -0.033 | [4] 0.134 | [5] 0.039 | tipifarnib -0.056 | mubritinib -0.011 | [6] 0 | [7] -0.101 | [8] 0.295 | [9] -0.078 | entinostat -0.025 | vorinostat -0.015 | citarinostat 0.002 | silmitasertib -0.072 | [10] -0.076 | [11] 0.038

DNAJC19 (UniProt Q96DA6)
Chain of UniProt Q96DA6 (Q96DA6 whole entry, looked up): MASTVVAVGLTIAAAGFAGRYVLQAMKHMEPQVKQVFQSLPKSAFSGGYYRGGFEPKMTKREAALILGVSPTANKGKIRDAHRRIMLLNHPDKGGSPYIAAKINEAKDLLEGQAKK
inactive: bafetinib -0.123 | [1] 0.003 | nilotinib 0.025 | [2] 0.002 | dasatinib -0.003 | [3] -0.005 | [4] 0.012 | [5] 0.022 | tipifarnib 0.012 | mubritinib 0.001 | [6] -0.014 | [7] 0.004 | [8] -0.017 | [9] -0.006 | entinostat 0.004 | vorinostat -0.03 | citarinostat 0.024 | silmitasertib -0.018 | [10] 0.01 | [11] -0.015

DUS2 (UniProt Q9NX74)
Chain of UniProt Q9NX74 (Q9NX74 whole entry, looked up): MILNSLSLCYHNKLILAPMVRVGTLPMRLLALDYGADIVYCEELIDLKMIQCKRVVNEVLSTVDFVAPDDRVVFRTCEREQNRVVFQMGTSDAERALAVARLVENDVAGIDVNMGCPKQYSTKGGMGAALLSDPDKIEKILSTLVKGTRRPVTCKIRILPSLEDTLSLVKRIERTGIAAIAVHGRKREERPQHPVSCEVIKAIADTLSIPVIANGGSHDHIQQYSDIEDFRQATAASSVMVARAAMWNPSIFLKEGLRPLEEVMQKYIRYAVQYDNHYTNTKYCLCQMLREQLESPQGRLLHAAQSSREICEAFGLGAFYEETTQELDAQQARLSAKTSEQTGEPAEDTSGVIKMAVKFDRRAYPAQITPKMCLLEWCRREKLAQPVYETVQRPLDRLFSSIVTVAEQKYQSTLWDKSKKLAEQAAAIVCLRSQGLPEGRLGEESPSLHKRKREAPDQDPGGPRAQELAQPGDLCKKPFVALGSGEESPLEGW
inactive: bafetinib -0.017 | [1] -0.025 | nilotinib -0.243 | [2] -0.032 | dasatinib -0.07 | [3] 0.014 | [4] -0.072 | [5] 0.01 | tipifarnib 0.094 | mubritinib 0.045 | [6] 0.051 | [7] -0.066 | [8] -0.091 | [9] -0.004 | entinostat 0.008 | vorinostat 0.041 | citarinostat 0.124 | silmitasertib 0.092 | [11] 0.038
active: [10] -0.424

FADS1, A0A0A0MR51
inactive: bafetinib -0.03 | [1] 0.062 | nilotinib 0.004 | [2] -0.005 | dasatinib 0.011 | [3] -0.019 | [5] -0.045 | tipifarnib -0.021 | mubritinib 0.028 | [6] -0.041 | [7] -0.036 | [8] -0.074 | [9] 0.036 | entinostat -0.002 | vorinostat -0.105 | citarinostat -0.029 | silmitasertib 0.014 | [10] -0.15 | [11] -0.029
active: [4] 0.253

Reference: the supplement of paper PMC10849652
